Results taken from PubChem BioAssay (EPA / NIEHS).
Active and inactive are the calls of the source. How the source made its calls: active means hit-call score of the fitted dose curve at least 0.9, where 1 is the maximum; inactive means score below 0.9.

Columns and labels:
Settings in all cases: mRNA level, 48 h; actives raise or lower the signal
[1] = read-out: Tumor necrosis factor receptor superfamily member 6 (Homo sapiens) (UniProt P25445); test: LTEA_HepaRG_FAS: Life Technologies and Expression Analysis (LTEA) Assay for Fas cell surface death receptor (FAS) using HepaRG (AID 2283447)
How it was run: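 FAS transcript level was measured by TaqMan qRT-PCR against three housekeeping genes after 48 h chemical exposure. Cells were HepaRG, 0.5% DMSO vehicle, with a top concentration of 100 uM and half-log dilutions over eight points, in duplicate.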

[2] = read-out: Fatty acid synthase (Homo sapiens) (UniProt P49327); test: LTEA_HepaRG_FASN: Life Technologies and Expression Analysis (LTEA) Assay for Fatty Acid Synthase (FASN) using HepaRG (AID 2283448);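 on AC50: differentiated human HepaRG liver cells in serum-free induction medium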
How it was run: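 Transcript-level assay: HepaRG liver cells are treated for 48 h across an eight-point range topping at 100 uM, and FASN mRNA, normalized to three housekeeping genes, is compared with DMSO controls in both directions.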

[3] = read-out: Cyclin D2 (CCND2), CCND2 (gene 894); test: LTEA_HepaRG_CCND2: Life Technologies and Expression Analysis (LTEA) Assay for Cyclin D2 (CCND2) using HepaRG (AID 2283449)
How it was run: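 Read-out is CCND2 mRNA level measured by qRT-PCR in human HepaRG liver cells and normalised to three housekeeping genes. Chemicals were applied for 48 h at up to 100 uM, with gain or loss fitted relative to 0.5% DMSO.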

[4] = read-out: Cyclin Dependent Kinase Inhibitor 1A (CDKN1A), CDKN1A (gene 1026); test: LTEA_HepaRG_CDKN1A: Life Technologies and Expression Analysis (LTEA) Assay for Cyclin Dependent Kinase Inhibitor 1A (CDKN1A) using HepaRG (AID 2283450)
How it was run: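 Read-out is CDKN1A mRNA by TaqMan qRT-PCR, normalized to three housekeeping genes and fitted in both directions against the DMSO baseline. Human HepaRG cells were treated 48 h with test chemicals up to 100 uM in half-log steps, 0.5% DMSO.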

[5] = read-out: catalase (CAT), CAT (gene 847); test: LTEA_HepaRG_CAT: Life Technologies and Expression Analysis (LTEA) Assay for catalase (CAT) using HepaRG (AID 2283452)
How it was run: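 Expression of CAT was quantified by TaqMan qRT-PCR with ACTB/GAPDH/POLR2A normalization after 48 h chemical exposure of HepaRG. Eight-point half-log series, top 100 uM, in 0.5% DMSO; gain or loss fitted against vehicle.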

[6] = read-out: Cytochrome P450 (CYP1A1), CYP1A1 (gene 1543); test: LTEA_HepaRG_CYP1A1: Life Technologies and Expression Analysis (LTEA) Assay for Cytochrome P450 (CYP1A1) using HepaRG (AID 2283454)
How it was run: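 HepaRG, 48 h post-plating switched to serum-free induction medium; 8-pt conc-response (top 100 uM, half-log, 0.5% DMSO), duplicates, 48 h. Lysis in RLT, TaqMan qRT-PCR for CYP1A1; gain or loss vs DMSO.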

[7] = read-out: CFLAR gene, CFLAR (gene 8837); test: LTEA_HepaRG_CFLAR: Life Technologies and Expression Analysis (LTEA) Assay for CFLAR gene using HepaRG (AID 2283455)
How it was run: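 HepaRG, 48 h exposure, 8-pt conc-response (100 uM top, half-log), 0.5% DMSO vehicle, duplicates. CFLAR expression by qRT-PCR; ACTB/GAPDH/POLR2A normalization; gain or loss fit vs DMSO baseline.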

[8] = read-out: Forkhead box O1 (FOXO1), FOXO1 (gene 2308); test: LTEA_HepaRG_FOXO1: Life Technologies and Expression Analysis (LTEA) Assay for Forkhead box O1 (FOXO1) using HepaRG (AID 2283456)
How it was run: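 Readout is FOXO1 transcript level by multiplexed qRT-PCR against three housekeeping genes, curve-fitted in both directions relative to 0.5% DMSO vehicle. Human HepaRG cultures received chemicals for 48 h, up to 100 uM in half-log steps.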

[9] = read-out: Forkhead box O3 (FOXO3), FOXO3 (gene 2309); test: LTEA_HepaRG_FOXO3: Life Technologies and Expression Analysis (LTEA) Assay for Forkhead box O3 (FOXO3) using HepaRG (AID 2283459)
How it was run: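 HepaRG, 48 h post-dose; 8 conc., half-log from 100 uM, 0.5% DMSO, duplicates; serum-free induction medium. Readout: FOXO3 mRNA, TaqMan qRT-PCR, housekeeping-normalized. Bidirectional curve fit vs DMSO baseline.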

[10] = read-out: ABC Transporter (ABCB1), ABCB1 (gene 5243); test: LTEA_HepaRG_ABCB1: Life Technologies and Expression Analysis (LTEA) Assay for ABC Transporter (ABCB1) using HepaRG (AID 2283460)
How it was run: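 Expression of ABCB1 was quantified by qRT-PCR against three housekeeping genes after human HepaRG cultures received test chemicals for 48 hours. Concentrations spanned eight half-log steps topping at 100 uM in 0.5% DMSO; gain or loss of signal was fitted relative to vehicle.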

[11] = read-out: growth arrest and DNA damage 45 (GADD45B), GADD45B (gene 4616); test: LTEA_HepaRG_GADD45B: Life Technologies and Expression Analysis (LTEA) Assay for growth arrest and DNA damage 45 (GADD45B) using HepaRG (AID 2283461)
How it was run: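 HepaRG, ~100,000 cells/well, 48 h plating; serum-free induction medium; cpd 100 uM top, half-log x8, 0.5% DMSO, duplicate, 48 h; lysis in RLT, RNA isolation, qRT-PCR; norm ACTB/GAPDH/POLR2A; bidirectional fit vs DMSO.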

[12] = read-out: ABC Transporter (ABCC3), ABCC3 (gene 8714); test: LTEA_HepaRG_ABCC3: Life Technologies and Expression Analysis (LTEA) Assay for ABC Transporter (ABCC3) using HepaRG (AID 2283462)
How it was run: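 Human HepaRG, 48 h dosing, 8-pt half-log series from 100 uM, 0.5% DMSO vehicle, duplicates. ABCC3 mRNA by TaqMan qRT-PCR, housekeeping-normalized; bidirectional curve fit vs DMSO.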

[13] = read-out: ABC Transporter (ABCB11), ABCB11 (gene 8647); test: LTEA_HepaRG_ABCB11: Life Technologies and Expression Analysis (LTEA) Assay for ABC Transporter (ABCB11) using HepaRG (AID 2283463)
How it was run: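 ABCB11 transcript levels are read by Fluidigm TaqMan qRT-PCR after 48 h chemical treatment of human HepaRG cells. Concentrations span 100 uM downward in half-log steps with 0.5% DMSO; gain or loss is fitted against DMSO controls.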

[14] = read-out: ABC Transporter (ABCC2), ABCC2 (gene 1244); test: LTEA_HepaRG_ABCC2: Life Technologies and Expression Analysis (LTEA) Assay for ABC Transporter (ABCC2) using HepaRG (AID 2283464)
How it was run: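 HepaRG, 48 h post-plating; serum-free induction medium; cpd 8-pt, 100 uM top, half-log, 0.5% DMSO, duplicate, 48 h. Readout: ABCC2 mRNA by qRT-PCR, norm. ACTB/GAPDH/POLR2A. Bidirectional fit vs DMSO baseline.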

[15] = read-out: Broad substrate specificity ATP-binding cassette transporter ABCG2 (Homo sapiens) (UniProt Q9UNQ0); test: LTEA_HepaRG_ABCG2: Life Technologies and Expression Analysis (LTEA) Assay for ABC Transporter (ABCG2) using HepaRG (AID 2283465)
How it was run: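 Read-out is ABCG2 mRNA induction or loss quantified by qRT-PCR after 48 h chemical treatment of human HepaRG cells, normalized to three housekeeping genes. Concentrations reached 100 uM top in half-log steps; fitting was bidirectional against 0.5% DMSO.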

[16] = read-out: ATP-citrate lyase (ACLY), ACLY (gene 47); test: LTEA_HepaRG_ACLY: Life Technologies and Expression Analysis (LTEA) Assay for ATP-citrate lyase (ACLY) using HepaRG (AID 2283466)
How it was run: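 HepaRG, 48 h exposure, 8-pt half-log dilutions (top 100 uM), 0.5% DMSO. Readout: ACLY mRNA, TaqMan qRT-PCR, housekeeping-normalized (ACTB/GAPDH/POLR2A). Bidirectional curve fit vs DMSO.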

[17] = read-out: growth arrest and DNA damage 45 (GADD45A), GADD45A (gene 1647); test: LTEA_HepaRG_GADD45A: Life Technologies and Expression Analysis (LTEA) Assay for growth arrest and DNA damage 45 (GADD45A) using HepaRG (AID 2283458)
How it was run: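 Human HepaRG liver cells are treated in duplicate for 48 h with chemicals in 0.5% DMSO, highest concentration 100 uM. Expression is read by qRT-PCR and analyzed in both directions against vehicle.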

Measured: AC50

Sequence of Broad substrate specificity ATP-binding cassette transporter ABCG2 (Homo sapiens) (Q9UNQ0 whole entry, looked up): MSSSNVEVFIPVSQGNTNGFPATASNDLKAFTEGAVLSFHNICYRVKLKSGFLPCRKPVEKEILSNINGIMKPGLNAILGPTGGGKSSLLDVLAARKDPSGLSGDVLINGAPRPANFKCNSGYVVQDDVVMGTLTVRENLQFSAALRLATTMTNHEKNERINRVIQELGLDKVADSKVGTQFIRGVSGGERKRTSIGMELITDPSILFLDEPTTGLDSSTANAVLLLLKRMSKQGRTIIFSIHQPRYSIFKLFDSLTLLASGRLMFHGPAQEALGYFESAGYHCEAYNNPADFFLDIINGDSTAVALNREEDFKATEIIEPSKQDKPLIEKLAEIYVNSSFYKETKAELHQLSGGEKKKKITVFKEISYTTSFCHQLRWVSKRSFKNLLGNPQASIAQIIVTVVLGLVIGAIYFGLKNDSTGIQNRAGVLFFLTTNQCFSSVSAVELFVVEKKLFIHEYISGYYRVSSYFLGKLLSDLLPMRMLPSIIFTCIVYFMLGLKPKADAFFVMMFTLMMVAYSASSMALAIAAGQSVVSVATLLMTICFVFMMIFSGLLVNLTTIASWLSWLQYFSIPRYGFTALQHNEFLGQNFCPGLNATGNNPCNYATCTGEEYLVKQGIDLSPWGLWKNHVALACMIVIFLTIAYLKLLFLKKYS
Sequence of Fatty acid synthase (Homo sapiens) (P49327 whole entry, looked up): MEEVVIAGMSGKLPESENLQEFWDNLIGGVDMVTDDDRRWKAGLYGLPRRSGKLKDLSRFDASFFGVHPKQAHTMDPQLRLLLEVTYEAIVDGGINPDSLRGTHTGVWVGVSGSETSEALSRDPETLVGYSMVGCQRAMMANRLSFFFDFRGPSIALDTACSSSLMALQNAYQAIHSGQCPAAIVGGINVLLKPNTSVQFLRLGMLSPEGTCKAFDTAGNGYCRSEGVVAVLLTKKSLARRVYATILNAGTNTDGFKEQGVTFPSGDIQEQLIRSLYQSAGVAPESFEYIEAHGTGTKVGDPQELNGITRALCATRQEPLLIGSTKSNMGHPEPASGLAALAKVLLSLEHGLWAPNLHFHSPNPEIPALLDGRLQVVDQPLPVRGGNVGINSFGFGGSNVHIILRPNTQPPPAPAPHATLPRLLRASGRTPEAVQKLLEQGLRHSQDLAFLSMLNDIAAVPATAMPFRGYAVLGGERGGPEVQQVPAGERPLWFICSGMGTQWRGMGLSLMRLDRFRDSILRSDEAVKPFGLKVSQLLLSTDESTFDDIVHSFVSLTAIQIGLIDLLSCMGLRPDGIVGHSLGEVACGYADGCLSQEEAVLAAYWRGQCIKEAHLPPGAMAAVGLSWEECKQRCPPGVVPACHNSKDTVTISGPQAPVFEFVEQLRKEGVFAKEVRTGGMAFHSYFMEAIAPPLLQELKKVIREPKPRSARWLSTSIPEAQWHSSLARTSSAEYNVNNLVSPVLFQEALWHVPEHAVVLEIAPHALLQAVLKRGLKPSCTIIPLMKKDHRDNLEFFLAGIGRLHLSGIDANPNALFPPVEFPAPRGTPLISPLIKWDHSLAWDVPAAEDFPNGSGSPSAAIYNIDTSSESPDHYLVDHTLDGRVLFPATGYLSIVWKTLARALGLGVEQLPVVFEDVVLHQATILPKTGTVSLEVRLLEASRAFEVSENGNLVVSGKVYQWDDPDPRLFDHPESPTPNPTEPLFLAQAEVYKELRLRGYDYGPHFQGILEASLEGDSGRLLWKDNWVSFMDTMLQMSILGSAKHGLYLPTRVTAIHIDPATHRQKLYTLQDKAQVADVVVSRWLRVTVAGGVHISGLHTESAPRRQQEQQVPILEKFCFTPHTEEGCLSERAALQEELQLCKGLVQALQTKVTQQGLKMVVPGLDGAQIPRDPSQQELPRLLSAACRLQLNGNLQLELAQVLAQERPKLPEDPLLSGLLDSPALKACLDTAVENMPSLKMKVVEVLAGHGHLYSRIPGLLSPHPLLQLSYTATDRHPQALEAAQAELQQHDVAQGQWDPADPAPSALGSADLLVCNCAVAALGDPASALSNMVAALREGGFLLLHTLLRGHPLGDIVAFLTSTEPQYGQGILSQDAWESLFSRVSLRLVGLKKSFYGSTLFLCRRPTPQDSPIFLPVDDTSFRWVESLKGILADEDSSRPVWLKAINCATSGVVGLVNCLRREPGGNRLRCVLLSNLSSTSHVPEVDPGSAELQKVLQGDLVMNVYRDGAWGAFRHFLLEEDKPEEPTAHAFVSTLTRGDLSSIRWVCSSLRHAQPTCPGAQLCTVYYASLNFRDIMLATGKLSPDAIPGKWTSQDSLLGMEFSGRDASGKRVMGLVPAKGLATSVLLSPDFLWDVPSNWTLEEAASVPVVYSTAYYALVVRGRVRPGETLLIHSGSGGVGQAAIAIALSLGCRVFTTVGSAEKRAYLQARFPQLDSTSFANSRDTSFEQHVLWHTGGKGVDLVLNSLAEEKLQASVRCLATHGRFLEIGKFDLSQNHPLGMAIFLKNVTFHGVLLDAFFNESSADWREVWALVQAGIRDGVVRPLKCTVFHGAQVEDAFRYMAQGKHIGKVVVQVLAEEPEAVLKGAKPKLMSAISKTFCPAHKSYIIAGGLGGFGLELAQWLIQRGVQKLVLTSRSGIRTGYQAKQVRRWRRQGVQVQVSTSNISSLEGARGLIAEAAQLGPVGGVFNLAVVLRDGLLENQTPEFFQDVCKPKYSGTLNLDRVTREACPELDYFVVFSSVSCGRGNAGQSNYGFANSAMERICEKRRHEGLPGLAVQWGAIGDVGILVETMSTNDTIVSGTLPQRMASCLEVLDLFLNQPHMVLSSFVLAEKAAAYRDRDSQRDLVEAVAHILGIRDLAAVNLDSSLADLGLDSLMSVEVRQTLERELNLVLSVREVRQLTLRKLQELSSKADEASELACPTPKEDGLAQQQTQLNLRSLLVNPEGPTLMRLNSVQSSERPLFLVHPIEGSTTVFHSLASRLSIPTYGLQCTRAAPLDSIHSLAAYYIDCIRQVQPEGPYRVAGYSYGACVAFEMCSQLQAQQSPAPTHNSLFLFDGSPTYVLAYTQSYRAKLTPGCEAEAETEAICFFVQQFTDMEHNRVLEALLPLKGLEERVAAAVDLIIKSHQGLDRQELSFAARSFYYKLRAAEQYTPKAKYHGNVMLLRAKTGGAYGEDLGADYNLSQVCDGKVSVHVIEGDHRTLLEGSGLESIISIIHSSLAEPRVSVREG

CN1CCN(Cc2cc(-c3ccc4[nH]c(=O)oc4c3)co2)[C@@H](c2ccc(F)cc2)C1
active: [5] 81.7 µM | [6] 61.3 µM | [8] 82.2 µM | [12] 78 µM | [13] 67.9 µM
not listed: [17]
inactive: all other assays above

FC(F)(F)C(F)(F)C(F)(F)C(F)(F)C(F)(F)C(F)(F)CCI
not listed: [15] | [17]
inactive: all other assays above

CCOC(=O)C(C)(C)Oc1ccc(Cl)cc1
active: [3] 12.2 µM | [6] 50 µM
not listed: [15]
inactive: all other assays above

CC(C)(C)c1cc(O)c(C(C)(C)C)cc1O
inactive: [3] | [4] | [9] | [11] | [15] | [16]
active: [1] 81.7 µM | [2] 50 µM | [5] 78.8 µM | [7] 77.4 µM | [8] 77.7 µM | [17] 50 µM | [10] 90.3 µM | [12] 73.6 µM | [13] 72.7 µM | [14] 85.9 µM

COCCOC[C@H](CC1(C(=O)NC2CCC(C(=O)O)CC2)CCCC1)C(=O)Oc1ccc2c(c1)CCC2 (some centres undefined)
not listed: [17]
inactive: all other assays above

C[C@]12C=CC(=O)C=C1CC[C@@H]1[C@@H]2C(=O)C[C@@]2(C)[C@H]1CC[C@]2(O)C(=O)CO
active: [10] 50 µM | [14] 50 µM
not listed: [3] | [4] | [6]
inactive: all other assays above

Cc1ccc(Cl)cc1
not listed: [15]
inactive: all other assays above
